# Results published in PubChem BioAssay AID1619 (SRMLSC, 2009).
# Hit rate of the full screen: of about 220,000 compounds, about 830 (0.38%) were called active.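 The calls were made as follows: active = compound inhibiting the enzyme by more than half at any dose during confirmatory dose-response retesting; inconclusive = strong single-dose inhibitors picked by rank but not retested; inactive = the rest.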 The list is a sample of the results. Measured potencies and affinities stand elsewhere.
# Target: Leucine aminopeptidase (Plasmodium falciparum (isolate 3D7)) (UniProt Q8IL11)
# Sequence (Q8IL11 whole entry, looked up): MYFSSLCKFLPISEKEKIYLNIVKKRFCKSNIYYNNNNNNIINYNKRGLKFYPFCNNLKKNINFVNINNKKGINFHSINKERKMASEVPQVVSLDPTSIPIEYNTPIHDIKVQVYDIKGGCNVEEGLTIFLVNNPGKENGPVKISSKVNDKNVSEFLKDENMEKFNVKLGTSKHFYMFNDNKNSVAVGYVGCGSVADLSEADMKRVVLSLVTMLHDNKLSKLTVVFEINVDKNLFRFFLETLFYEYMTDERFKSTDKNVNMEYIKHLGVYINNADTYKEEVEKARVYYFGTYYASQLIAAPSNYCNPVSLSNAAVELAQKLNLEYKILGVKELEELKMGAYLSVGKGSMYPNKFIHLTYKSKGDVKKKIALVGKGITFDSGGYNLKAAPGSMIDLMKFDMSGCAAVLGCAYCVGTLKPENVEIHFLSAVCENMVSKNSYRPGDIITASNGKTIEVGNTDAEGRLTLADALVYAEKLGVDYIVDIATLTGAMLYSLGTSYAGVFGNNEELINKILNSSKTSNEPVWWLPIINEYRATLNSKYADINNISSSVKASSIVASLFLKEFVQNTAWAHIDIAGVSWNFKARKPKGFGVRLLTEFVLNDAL
# Test: P. falciparum M17LAP inhibitors, primary screen, biochemical, fluorogenic H-Leu-NHMec substrate, 1536-well (AID 1619);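 also: plate controls were full reaction with DMSO carrier for no effect and no enzyme background for full effect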
# Conditions: recombinant M17LAP, H-Leu-NHMec fluorogenic kinetic assay; at 30 µM; active compounds read high
row,SMILES,inhibition
1,Cn1cnnc1SCC(=O)Nc1sc2c(c1C#N)CCCCC2,11.7% (inactive)
2,Cc1csc(SCC(=O)Nc2sccc2C#N)n1,0.5% (inactive)
3,N#Cc1c(NC(=O)CSC2=NCCS2)sc2c1CCCC2,19.2% (inactive)
4,N#Cc1c(NC(=O)CSc2ncn(-c3ccccc3)n2)sc2c1CCCC2,9.47% (inactive)
5,Cc1ccnc(SCC(=O)Nc2sc3c(c2C#N)CCCC3)n1,2.01% (inactive)
6,Cc1nnc(SCC(=O)Nc2sc3c(c2C#N)CCCC3)[nH]c1=O,52.5% (inactive)
7,Cn1cnnc1SCC(=O)Nc1sccc1C#N,-7.3% (inactive)
8,N#Cc1c(NC(=O)CSc2nc(N)cc(=O)[nH]2)sc2c1CCCCCC2,4.49% (inactive)
9,O=C1CC(C(=O)NCc2ccccc2)C2(CCCC2)O1 (configuration not stated),-0.86% (inactive)
10,COc1ccc(C2C(C(=O)N3CCCCC3)c3ccccc3C(=O)N2C)cc1 (configuration not stated),-0.86% (inactive)
11,CCOC(=O)c1sc(NC(=O)CSc2nc(C)cc(C)n2)c(C#N)c1C,-1.79% (inactive)
12,CCOC(=O)c1sc(NC(=O)CSc2nc(C)cc(C)c2C#N)c(C#N)c1C,-17.4% (inactive)
13,Cc1ccc(OCC(=O)OC2CCS(=O)(=O)C2)cc1 (configuration not stated),1.23% (inactive)
14,CN(C)c1ccc2c(=O)[nH][nH]c(=O)c2c1,5.67% (inactive)
15,CN1C(=O)c2ccc(N3CCCC3)cc2C1=O,22.5% (inactive)
16,O=C(Nc1ccc(Br)cc1Cl)NC1CC1,-4.66% (inactive)
17,CC(CCc1ccccc1)NC(=O)c1cccs1 (configuration not stated),-2.09% (inactive)
18,Cc1ccc2c(CC(=O)N3CCN(S(=O)(=O)c4ccc5c(c4)OCCO5)CC3)coc2c1,-3.86% (inactive)
19,Cc1ccccc1/C=N/NC(=O)Cn1nnc(N)n1,-9.27% (inactive)
20,COc1ccc2sc(N(CCN(C)C)C(=O)/C=C/c3cccs3)nc2c1,1.07% (inactive)
21,CC1=NN(C(=O)CSCc2ccccc2)C(O)(c2ccc(F)cc2)C1 (configuration not stated),6.76% (inactive)

row,SMILES,inhibition
1,COC(=O)c1c(NC(=O)C2C3CCC(C3)C2C(=O)O)sc2c1CCCCC2 (configuration not stated),56.4% (inactive)
2,COC(=O)c1c(NC(=O)C2CC2)sc2c1CCCC2,-6.73% (inactive)
3,CCOC(=O)c1c(NC(=O)C2CCCCC2C(=O)O)sc2c1CCCCC2 (configuration not stated),33.7% (inactive)
4,CCOC(=O)c1c(NC(=O)C2C3CCC(O3)C2C(=O)O)sc2c1CCCC2 (configuration not stated),14.3% (inactive)
5,COc1ccc(NC(=S)N(CCN2CCOCC2)Cc2cc3cc4c(cc3[nH]c2=O)OCCO4)cc1,10.8% (inactive)
6,Cc1ccccc1Nc1nnc(SCC(=O)NCc2ccco2)s1,45.1% (inactive)
7,Cc1nnc(SCC(=O)NC(=O)NCc2ccco2)s1,-1.14% (inactive)
8,CCOc1ccc(S(=O)(=O)c2c(C(=O)c3ccccc3)cnc3cc4c(cc23)OCCO4)cc1,1.82% (inactive)
9,O=C(CCS(=O)(=O)Cc1ccccc1F)N1CCc2ccccc2C1,6.01% (inactive)
10,COc1ccccc1N1CCN(c2ccc(N3C(=O)CCC3=O)cc2[N+](=O)[O-])CC1,-4.52% (inactive)
11,COc1ccc(OCC#CCN2CC(C)OC(C)C2)cc1 (configuration not stated),-3.27% (inactive)
12,CC(C)(C)c1ccc2c(c1)OC(C(=O)N/N=C\c1ccc(-c3cccc(C(=O)O)c3)o1)CO2 (configuration not stated),7.12% (inactive)
13,Nc1nonc1C(=O)N/N=C/c1ccc(-c2cccc(C(=O)O)c2)o1,30.2% (inactive)
14,O=C(N/N=C/c1ccc(-c2ccc([N+](=O)[O-])cc2)o1)c1cccnc1,4.87% (inactive)
15,O=C(N/N=C\c1ccc(-c2ccc([N+](=O)[O-])cc2)o1)C1COc2ccccc2O1 (configuration not stated),1.94% (inactive)
16,CCOP(C)(=O)C1(C(=O)OCc2ccccc2)CC1 (configuration not stated),-6.01% (inactive)
17,COc1cccc(CNc2ccc([N+](=O)[O-])cc2C)c1,6.82% (inactive)
18,CC(C)CN1C(=O)/C(=C/c2cccs2)NC1=S,35.9% (inactive)
19,O=C1/C(=C/c2ccc(N3CCCC3)cc2)NC(=S)N1C1CC1,-10.7% (inactive)
20,O=C(CC1C(=O)NCCN1C(=O)c1ccc(F)cc1)OCc1ccccc1 (configuration not stated),-6.93% (inactive)
21,Cc1ccc(CNC(=O)CN2CCCC(C)C2)cc1 (configuration not stated),8.72% (inactive)

row,SMILES,inhibition
1,COc1cccc(-c2[nH]nc3c2C(c2ccsc2)C(C#N)=C(N)O3)c1 (configuration not stated),35.3% (inactive)
2,COc1ccc(-c2[nH]nc3c2C(c2ccoc2)C(C#N)=C(N)O3)cc1 (configuration not stated),27.9% (inactive)
3,Cc1[nH]nc2c1C(c1ccoc1)C(C#N)=C(N)O2 (configuration not stated),21.9% (inactive)
4,COc1cc(-c2[nH]nc3c2C(c2ccoc2)C(C#N)=C(N)O3)cc(OC)c1OC (configuration not stated),24% (inactive)
5,O=C(Nc1nnc(-c2ccccn2)o1)c1ccc(Br)cc1,8.43% (inactive)
6,COCC(C)NC(=O)c1cc2cccc([N+](=O)[O-])c2[nH]1 (configuration not stated),11.6% (inactive)
7,NC(=O)N[C@@H](Cc1c[nH]c2ccccc12)C(=O)OCC(=O)N1CCCCC1,-0.49% (inactive)
8,O=C(O/N=C(\c1ccccc1)c1ccncc1)c1ccccc1Cl,3.91% (inactive)
9,CC(C)Cn1c2ccccc2c2cc(C(=O)O)ccc21,1.66% (inactive)
10,COc1ccc(-c2nc(N)n[nH]2)cc1,2.51% (inactive)
11,COc1ccc(-c2csc(N)n2)cc1,-1.01% (inactive)
12,Cc1ccc(S(=O)(=O)/N=C(\c2ccccc2)N(C)S(=O)(=O)c2ccc(C)cc2)cc1,-10.3% (inactive)
13,Cc1cc(C)cc(NC(=O)C2CCCN(c3nc(C)cc(C)n3)C2)c1 (configuration not stated),-13.6% (inactive)
14,Cc1cccc(NC(=O)C2CCN(c3nc(C)cc(C)n3)CC2)c1,35.1% (inactive)
15,Cc1cc(C(F)(F)F)nn1CC(=O)NNC(=S)Nc1cccc(Cl)c1,9.62% (inactive)
16,CC1CCC/C(=N\NC(=S)NCc2ccccc2)C1 (configuration not stated),9.29% (inactive)
17,CCCCOc1ncnc2c1[nH]c1ccc(OC)cc12,-0.91% (inactive)
18,COCCOc1cc2ncnc(N3CCC(C(=O)O)CC3)c2cc1OCCOC,5.32% (inactive)
19,Cc1cc(/C=C(/C#N)c2nc3ccccc3[nH]2)c(C)n1-c1ccccc1C(=O)O,23% (inactive)
20,Cc1cc(/C=C(/C#N)c2nc3ccccc3[nH]2)c(C)n1-c1cccc([N+](=O)[O-])c1,-7.34% (inactive)
